Source: the supplement of paper PMC11732987, “Enantioselective OTUD7B fragment discovery through chemoproteomics screening and high-throughput optimisation” (Communications Chemistry, 2025)

Key:
Test in all cases: log2 ratio of Biotin-Ahx-Ub-VS probe labelling (fragment/DMSO); higher = less target engagement (more negative = stronger competition), active = hit call of the paper (q ≤ 0.05, log2 ratio ≤ -1)
Settings in all cases: compound concentration: 200 uM; treatment time: 3 h
[1] = target: T1, OTUD6B (UniProt Q8N6M0)
T1 sequence (whole entry): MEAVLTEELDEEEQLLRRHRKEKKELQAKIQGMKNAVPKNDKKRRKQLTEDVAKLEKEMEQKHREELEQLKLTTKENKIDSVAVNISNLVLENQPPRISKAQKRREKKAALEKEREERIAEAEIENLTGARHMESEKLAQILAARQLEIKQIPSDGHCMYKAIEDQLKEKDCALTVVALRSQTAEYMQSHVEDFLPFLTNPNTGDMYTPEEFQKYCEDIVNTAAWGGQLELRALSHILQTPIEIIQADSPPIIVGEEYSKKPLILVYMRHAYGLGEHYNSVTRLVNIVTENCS
Method in brief: (§1)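 Fragment (200 µM) or vehicle was incubated for 3 h with triplicate HEK293T lysate samples of 495 µg, which were then treated with Biotin-Ahx-Ub-VS at 0.5 µM final for 1 h. Labelled DUBs were enriched on NeutrAvidin, digested with LysC and trypsin, and analysed by diaPASEF LC-MS/MS. Values are average log2 fragment/vehicle ratios from an unpaired t-test on global-median-normalised Spectronaut label-free quantities, using proteins with ≥2 unique peptides.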

[2] = target: T2, OTUD7B (UniProt Q6GQQ9)
T2 sequence (whole entry): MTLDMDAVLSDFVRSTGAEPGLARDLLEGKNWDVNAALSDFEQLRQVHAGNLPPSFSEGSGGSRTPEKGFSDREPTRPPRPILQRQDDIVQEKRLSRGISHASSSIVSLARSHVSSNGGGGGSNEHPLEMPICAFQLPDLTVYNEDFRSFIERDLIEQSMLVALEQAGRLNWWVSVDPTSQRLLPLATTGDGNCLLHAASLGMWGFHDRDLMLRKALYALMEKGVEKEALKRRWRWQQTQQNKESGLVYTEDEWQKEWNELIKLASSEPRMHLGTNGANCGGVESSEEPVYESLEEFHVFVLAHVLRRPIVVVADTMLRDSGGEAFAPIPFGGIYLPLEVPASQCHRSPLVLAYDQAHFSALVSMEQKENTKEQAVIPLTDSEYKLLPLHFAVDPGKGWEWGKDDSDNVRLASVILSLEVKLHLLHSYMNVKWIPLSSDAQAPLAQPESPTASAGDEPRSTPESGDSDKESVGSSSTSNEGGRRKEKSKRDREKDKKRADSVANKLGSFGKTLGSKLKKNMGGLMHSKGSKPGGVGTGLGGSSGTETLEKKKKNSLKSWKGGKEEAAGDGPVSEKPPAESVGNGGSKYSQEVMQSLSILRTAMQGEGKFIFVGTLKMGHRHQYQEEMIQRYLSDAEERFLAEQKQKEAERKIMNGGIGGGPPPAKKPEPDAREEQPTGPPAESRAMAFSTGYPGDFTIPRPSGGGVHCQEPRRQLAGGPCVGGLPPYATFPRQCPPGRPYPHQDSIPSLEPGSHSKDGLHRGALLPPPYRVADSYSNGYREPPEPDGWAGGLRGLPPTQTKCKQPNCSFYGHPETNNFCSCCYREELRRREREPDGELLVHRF
Method in brief: as §1

[3] = target: PRPF8 (UniProt Q6P2Q9)
Method in brief: as §1

[4] = target: T3, PSMD7 (UniProt P51665)
T3 sequence (whole entry): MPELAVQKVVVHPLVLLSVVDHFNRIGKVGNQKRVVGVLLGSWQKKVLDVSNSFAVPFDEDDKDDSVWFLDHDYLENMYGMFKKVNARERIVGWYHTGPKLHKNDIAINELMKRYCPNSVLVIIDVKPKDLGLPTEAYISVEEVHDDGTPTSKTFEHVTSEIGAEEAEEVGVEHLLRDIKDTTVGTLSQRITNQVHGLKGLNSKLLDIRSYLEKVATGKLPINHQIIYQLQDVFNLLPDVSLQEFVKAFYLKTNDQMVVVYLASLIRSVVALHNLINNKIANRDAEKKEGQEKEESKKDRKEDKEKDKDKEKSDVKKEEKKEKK
Method in brief: as §1

[5] = target: UCHL1 (UniProt P09936)
Sequence of UCHL1 (P09936 whole entry, looked up): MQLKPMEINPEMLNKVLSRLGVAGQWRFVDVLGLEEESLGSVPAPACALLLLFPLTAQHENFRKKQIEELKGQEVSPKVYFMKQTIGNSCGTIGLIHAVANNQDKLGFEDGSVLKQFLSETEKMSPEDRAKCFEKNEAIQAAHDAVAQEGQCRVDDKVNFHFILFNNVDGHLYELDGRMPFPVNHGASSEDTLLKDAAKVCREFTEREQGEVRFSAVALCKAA
Method in brief: as §1

[6] = target: T4, UCHL3 (UniProt P15374)
T4 sequence (whole entry): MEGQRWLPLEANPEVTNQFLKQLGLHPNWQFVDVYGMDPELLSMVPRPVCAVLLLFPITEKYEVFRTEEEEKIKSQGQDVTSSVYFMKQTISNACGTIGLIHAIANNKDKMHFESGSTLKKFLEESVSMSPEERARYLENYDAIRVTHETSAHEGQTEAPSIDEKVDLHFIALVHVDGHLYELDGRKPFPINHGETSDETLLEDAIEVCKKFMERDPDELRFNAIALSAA
Method in brief: as §1

[7] = target: T5, UCHL5 (UniProt Q9Y5K5)
T5 sequence (whole entry): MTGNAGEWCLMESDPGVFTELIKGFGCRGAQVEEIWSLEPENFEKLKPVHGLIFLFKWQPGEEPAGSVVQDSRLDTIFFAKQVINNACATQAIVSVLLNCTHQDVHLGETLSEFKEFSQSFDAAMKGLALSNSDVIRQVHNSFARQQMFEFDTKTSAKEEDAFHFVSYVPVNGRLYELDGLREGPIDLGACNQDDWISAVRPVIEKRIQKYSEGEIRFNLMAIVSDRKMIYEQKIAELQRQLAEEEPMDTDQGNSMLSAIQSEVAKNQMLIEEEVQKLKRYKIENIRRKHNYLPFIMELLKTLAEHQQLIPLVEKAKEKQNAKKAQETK
Method in brief: as §1

[8] = target: USP10 (UniProt Q14694)
Sequence of USP10 (Q14694 whole entry): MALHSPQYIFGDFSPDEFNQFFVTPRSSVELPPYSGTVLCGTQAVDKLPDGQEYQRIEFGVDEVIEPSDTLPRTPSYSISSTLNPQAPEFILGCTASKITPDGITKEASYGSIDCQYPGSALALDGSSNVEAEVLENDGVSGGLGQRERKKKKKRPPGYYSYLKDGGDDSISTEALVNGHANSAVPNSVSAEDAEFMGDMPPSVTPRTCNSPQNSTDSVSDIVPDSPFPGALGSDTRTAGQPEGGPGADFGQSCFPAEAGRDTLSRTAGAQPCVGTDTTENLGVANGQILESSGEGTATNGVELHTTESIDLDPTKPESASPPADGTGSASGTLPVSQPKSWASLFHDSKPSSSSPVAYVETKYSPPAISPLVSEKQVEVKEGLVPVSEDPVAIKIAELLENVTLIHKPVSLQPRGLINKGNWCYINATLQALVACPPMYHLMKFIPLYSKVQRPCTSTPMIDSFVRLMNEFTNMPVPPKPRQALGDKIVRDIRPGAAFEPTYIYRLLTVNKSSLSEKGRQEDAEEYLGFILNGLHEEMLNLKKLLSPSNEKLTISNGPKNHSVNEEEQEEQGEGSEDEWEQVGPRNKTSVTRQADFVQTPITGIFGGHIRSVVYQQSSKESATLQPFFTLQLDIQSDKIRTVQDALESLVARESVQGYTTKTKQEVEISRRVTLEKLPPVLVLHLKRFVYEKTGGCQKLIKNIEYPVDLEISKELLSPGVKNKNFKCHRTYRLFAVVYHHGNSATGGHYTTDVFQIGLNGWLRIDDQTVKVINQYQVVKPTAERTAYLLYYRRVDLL
Method in brief: as §1

[9] = target: T6, USP15 (UniProt Q9Y4E8)
T6 sequence (whole entry): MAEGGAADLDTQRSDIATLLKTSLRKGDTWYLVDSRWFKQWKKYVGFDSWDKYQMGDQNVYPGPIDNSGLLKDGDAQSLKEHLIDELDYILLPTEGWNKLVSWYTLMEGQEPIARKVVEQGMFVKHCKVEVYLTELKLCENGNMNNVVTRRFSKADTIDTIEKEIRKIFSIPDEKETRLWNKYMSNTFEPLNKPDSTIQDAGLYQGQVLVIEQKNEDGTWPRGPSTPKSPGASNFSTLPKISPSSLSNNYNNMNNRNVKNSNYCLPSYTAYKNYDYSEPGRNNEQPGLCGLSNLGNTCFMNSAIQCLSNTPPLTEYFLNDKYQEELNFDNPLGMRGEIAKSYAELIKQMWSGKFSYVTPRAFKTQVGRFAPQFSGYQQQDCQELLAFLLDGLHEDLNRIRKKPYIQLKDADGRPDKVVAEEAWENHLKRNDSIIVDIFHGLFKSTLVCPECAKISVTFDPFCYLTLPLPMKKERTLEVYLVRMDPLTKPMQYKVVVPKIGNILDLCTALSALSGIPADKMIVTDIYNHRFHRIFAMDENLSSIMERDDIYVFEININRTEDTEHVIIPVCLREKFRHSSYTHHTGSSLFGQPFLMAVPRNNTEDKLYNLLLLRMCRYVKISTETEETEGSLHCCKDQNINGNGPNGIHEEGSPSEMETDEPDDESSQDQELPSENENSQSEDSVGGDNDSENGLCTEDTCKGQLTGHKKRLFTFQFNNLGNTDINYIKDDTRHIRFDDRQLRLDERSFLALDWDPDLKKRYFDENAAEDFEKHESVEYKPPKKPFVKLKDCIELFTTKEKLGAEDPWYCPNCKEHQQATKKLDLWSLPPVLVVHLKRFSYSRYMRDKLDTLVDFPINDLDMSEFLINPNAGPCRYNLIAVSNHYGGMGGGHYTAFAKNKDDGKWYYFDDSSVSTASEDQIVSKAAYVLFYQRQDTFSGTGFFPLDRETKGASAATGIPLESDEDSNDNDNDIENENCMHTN
Method in brief: as §1

[10] = target: USP16 (UniProt Q9Y5T5)
Sequence of USP16 (Q9Y5T5 whole entry, looked up): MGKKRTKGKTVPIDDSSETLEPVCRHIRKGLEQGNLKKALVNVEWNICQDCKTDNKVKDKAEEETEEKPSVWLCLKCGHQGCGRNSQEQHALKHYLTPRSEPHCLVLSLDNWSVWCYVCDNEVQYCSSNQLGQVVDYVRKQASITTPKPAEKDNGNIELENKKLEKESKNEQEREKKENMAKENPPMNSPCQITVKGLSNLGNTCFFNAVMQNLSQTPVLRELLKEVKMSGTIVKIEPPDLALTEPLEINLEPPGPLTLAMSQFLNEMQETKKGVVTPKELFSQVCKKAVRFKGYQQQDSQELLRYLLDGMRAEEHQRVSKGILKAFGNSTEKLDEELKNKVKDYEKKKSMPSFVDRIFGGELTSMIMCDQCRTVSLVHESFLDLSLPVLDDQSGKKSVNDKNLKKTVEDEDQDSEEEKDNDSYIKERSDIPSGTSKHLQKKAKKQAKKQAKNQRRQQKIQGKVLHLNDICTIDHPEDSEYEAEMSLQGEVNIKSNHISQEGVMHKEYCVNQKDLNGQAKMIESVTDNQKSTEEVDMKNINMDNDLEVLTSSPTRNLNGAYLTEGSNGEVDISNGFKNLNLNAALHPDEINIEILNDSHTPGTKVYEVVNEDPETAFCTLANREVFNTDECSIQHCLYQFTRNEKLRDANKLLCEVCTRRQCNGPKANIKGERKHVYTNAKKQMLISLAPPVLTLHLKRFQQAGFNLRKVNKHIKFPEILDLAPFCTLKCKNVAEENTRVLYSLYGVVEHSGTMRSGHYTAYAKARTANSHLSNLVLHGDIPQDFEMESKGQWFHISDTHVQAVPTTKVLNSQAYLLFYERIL
Method in brief: as §1

Measured: log2 ratio of Biotin-Ahx-Ub-VS probe labelling

CN(CCc1ncc(Br)cn1)C(=O)CCl.Cl
inactive: [1] -0.311 | [3] -0.0479 | [4] -0.205 | [6] 0.504 | [7] -0.318 | [8] -0.276 | [9] -0.463 | [10] -0.32
active: [2] -1.39 | [5] -1.55
